Test [1] can be described thus: qHTS drug screen for cell cycle checkpoint inhibitors in PARPi-resistant BRCA-mutant ovarian cancer cell lines. (AID 1963452; calls by dose curve; note: potency is the fitted concentration of half-maximal effect). The settings on record: PEO1/OlaR viability, CellTiter-Glo luminescence, 96 h; for Z-AUC: stronger effect = lower value. The gist of the method:
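PEO1, PEO4 and PEO1/OlaR ovarian cancer cells, 600 per well, exposed 96 h at 37C to a dilution series. Viability read by CellTiter-Glo luminescence, normalized to DMSO and empty wells; activity summarized as Z-AUC.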
In general terms: qHTS replaces the single test concentration by a dilution series.

The nature of test [2]: qHTS profiling for inhibitors of Plasmodium falciparum proliferation (AID 504749).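 For activity, negative = inhibition: 0% = DMSO vehicle and full inhibition = artemisinin control.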 For all read-outs here: nearly all actives have a fitted effect of over 60% in size. Note: potency is the fitted concentration of half-maximal effect. The settings on record: P. falciparum in erythrocytes, SYBR Green DNA, 72 h; for activity, negative = inhibition: at 28.7 µM (top of the series). The gist of the method: (§1)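 Readout was DNA-dye fluorescence from lysed cultures, ex 485/em 535 nm. Parasitized red cells had grown 72 h with compound; data scaled between 0.29 uM artemisinin and DMSO wells and corrected using vehicle-only plates.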

A further test relates to 3D7. Described as above. The settings on record: P. falciparum in erythrocytes, SYBR Green DNA, 72 h; series mostly up to 28.7 µM. The method in brief: as §1
The test system of the next test is 7G8. The description is as above. The settings on record: P. falciparum in erythrocytes, SYBR Green DNA, 72 h; series mostly up to 28.7 µM. The gist of the method:
as §1

A further test deals with AA1029. The test is described as above. The settings on record: P. falciparum in erythrocytes, SYBR Green DNA, 72 h; series mostly up to 28.7 µM. The gist of the method:
as §1

The test system of a further test is AS120. The description is as above. The settings on record: P. falciparum in erythrocytes, SYBR Green DNA, 72 h; series mostly up to 28.7 µM. The gist of the method: as §1
The test system of a further test is ATS189. The description is as above. The settings on record: P. falciparum in erythrocytes, SYBR Green DNA, 72 h; series mostly up to 28.7 µM. The gist of the method:
as §1

In the next test the test system is ATS95. The description is as above. The settings on record: P. falciparum in erythrocytes, SYBR Green DNA, 72 h; series mostly up to 28.7 µM. The method in brief: as §1
Another test concerns C2A. Described as above. The settings on record: P. falciparum in erythrocytes, SYBR Green DNA, 72 h; series mostly up to 28.7 µM. The method in brief: as §1
A further test relates to CP185. The description is as above. The settings on record: P. falciparum in erythrocytes, SYBR Green DNA, 72 h; series mostly up to 28.7 µM. The gist of the method:
as §1

A further test deals with CP191. The test is described as above. The settings on record: P. falciparum in erythrocytes, SYBR Green DNA, 72 h; series mostly up to 28.7 µM. The gist of the method:
as §1

The test system of another test is CP192. The description is as above. The settings on record: P. falciparum in erythrocytes, SYBR Green DNA, 72 h; series mostly up to 28.7 µM. The gist of the method:
as §1

In a further test the test system is CP194. The test is described as above. The settings on record: P. falciparum in erythrocytes, SYBR Green DNA, 72 h; series mostly up to 28.7 µM. The method in brief: as §1
In another test the test system is CP201. The description is as above. The settings on record: P. falciparum in erythrocytes, SYBR Green DNA, 72 h; series mostly up to 28.7 µM. The gist of the method:
as §1

For another test, the system named is CP203. The description is as above. The settings on record: P. falciparum in erythrocytes, SYBR Green DNA, 72 h; series mostly up to 28.7 µM. The method in brief:
as §1

The test system of a further test is CP211. Described as above. The settings on record: P. falciparum in erythrocytes, SYBR Green DNA, 72 h; series mostly up to 28.7 µM. The gist of the method:
as §1

For the next test, the system named is CP215. Described as above. The settings on record: P. falciparum in erythrocytes, SYBR Green DNA, 72 h; series mostly up to 28.7 µM. The method in brief: as §1
The next test deals with CP217. The description is as above. The settings on record: P. falciparum in erythrocytes, SYBR Green DNA, 72 h; series mostly up to 28.7 µM. The method in brief: as §1
Another test concerns CP237. The description is as above. The settings on record: P. falciparum in erythrocytes, SYBR Green DNA, 72 h; series mostly up to 28.7 µM. The method in brief:
as §1

A short description of test [3]: Dual reporter qHTS for antagonist of Pregnane X Receptor (hPXR) against the NCATS DSHEA and TCM libraries: Fluorescence Readout (AID 1920061). Note: 0% is about no effect. The settings on record: PXR dual reporter cells, antagonist mode; series mostly up to 40 µM. The method in brief: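 In antagonist mode, 2 uM rifampicin was added to hPXR-Luc HepG2 cells alongside test substances, incubated 24 h at 37 C; luminescence gave reporter activity, and CellTiter-Fluor fluorescence (405/540 nm) gave viability.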

Where [4] appears, read: measured here: PEO1 parental Z-AUC.

This is an account of results in PubChem BioAssay (NCATS).

“And” between values parts separate entries of the source, which are not always exact repeats. Identical values can stand only once. Inconclusive results are not listed. The source made the active and inactive calls. Unless noted, calls come from the whole dose curve; as a rule, active = well fitted curve in the direction sought with a large enough effect; inconclusive = small, poorly fitted or top-dose-only effect, or another doubt; inactive = no such curve, though single readings can be large; an effect the other way counts as inactive or inconclusive.

For `Cn1c(=O)c2c(ncn2CC2OCCO2)n(C)c1=O`, the Z-AUC is -0.883 (inactive) in test [1], -0.316 in test [1] (setting [4]) and 0.00528 in test [1] (measured here: PEO4 Z-AUC). Besides, the activity, negative = inhibition is -11.9% (inactive) in test [2] (parasite line A) and -9.38% (inactive) in [2] (parasite line B). Further, the Potency result in the test on 3D7, with 7G8, in the test on AA1029, in the test on AS120, with ATS189 and with ATS95 was “inactive” throughout. Besides, the Potency entry in the test with C2A, with CP185, with CP191, in the test with CP192, in the test with CP194 and in the test on CP201 was “inactive” throughout. Also, the Potency entry with CP203, in the test with CP211, in the test with CP215, in the test with CP217 and with CP237 was “inactive” in each case.
In the case of `CCCCN(CCCC)CC(O)c1cc(Cl)cc2c1-c1ccc(Cl)cc1/C2=C/c1ccc(Cl)cc1` (centres undefined), the Z-AUC in test [1] is -0.171 (inactive); in test [1] (setting [4]), -0.362; in test [1] (measured here: PEO4 Z-AUC) it was -0.228. In addition, the Potency in test [2] (parasite line A) is 25.1 nM (active); in test [2] (parasite line B), 7.1 nM (active); in the test with 3D7, 15.8 nM (active); in the test with 7G8, 2.8 nM (active); with AA1029, 14.1 nM (active); in the test with AS120 it was 10 nM (active). The Potency in the test on ATS189 is 12.6 nM (active); in the test with ATS95 it was 12.6 nM (active); in the test on C2A, 44.7 nM (active); with CP185, 31.6 nM (active); with CP191, 28.2 nM (active); with CP192, 47.8 nM (active). The Potency is 47.8 nM (active) with CP194; 151 nM (active) with CP201; 19 nM (active) in the test on CP203; 53.6 nM (active) in the test on CP211; 42.6 nM (active) in the test on CP215; 35.5 nM (active) in the test on CP217. The Potency with CP237 was 11.2 nM (active).
With `Nc1ccc(S(=O)(=O)Nc2nccs2)cc1`, the activity, negative = inhibition was 1.04% (inactive) in test [2] (parasite line A) and -2.23% (inactive) in test [2] (parasite line B). The Potency entry in the test on 3D7, with 7G8, with AA1029, in the test with AS120, in the test on ATS189 and in the test on ATS95 was “inactive” throughout. For the same compound, the Potency result in the test with C2A, in the test on CP185, in the test on CP191, with CP192, in the test on CP194 and with CP201 was “inactive” throughout. In addition, the Potency entry with CP203, with CP211, in the test on CP215, with CP217 and in the test with CP237 was “inactive” each time.
Regarding `CC(=O)O[C@@]12CO[C@@H]1C[C@H](O)[C@@]1(C)C(=O)[C@H](O)C3=C(C)[C@@H](OC(=O)[C@H](O)[C@@H](NC(=O)OC(C)(C)C)c4ccccc4)C[C@@](O)([C@@H](OC(=O)c4ccccc4)[C@H]21)C3(C)C`, the Potency in [1] is 8.7 nM (active). The Z-AUC in test [1] (setting [4]) is -2.65; in test [1] (measured here: PEO4 Z-AUC), -3.1.
For `NC(=O)c1ncn([C@@H]2O[C@H](CO)[C@@H](O)[C@H]2O)n1`, the Z-AUC in [1] is -0.199 (inactive); in test [1] (setting [4]) it was -0.186; in test [1] (measured here: PEO4 Z-AUC), -0.149.
For `CC(C)c1c(C(=O)Nc2ccccc2)c(-c2ccccc2)c(-c2ccc(F)cc2)n1CC[C@@H](O)C[C@@H](O)CC(=O)O` the same measures were -0.739 (inactive), -0.99 and -1.27.
For the compound `COc1ccc(S(=O)(=O)Nc2nnc(CC(C)C)s2)cc1`, the activity, negative = inhibition in test [2] (parasite line A) is 3.77% (inactive) and -5.99% (inactive); in [2] (parasite line B), 15.9% (inactive) and -5.44% (inactive). Also, the Potency entry in the test on 3D7, with 7G8, in the test on AA1029, with AS120, in the test with ATS189 and in the test on ATS95 was “inactive” throughout. Also, the Potency result in the test with C2A, with CP185, with CP191, in the test on CP192, in the test on CP194 and in the test with CP201 was “inactive” throughout. Moreover, the Potency result with CP203, in the test on CP211, in the test on CP215, with CP217 and in the test on CP237 was “inactive” each time.
For `CC1=C(C/C=C(\C)CCC[C@H](C)CCC[C@H](C)CCCC(C)C)C(=O)c2ccccc2C1=O`, the compound was called inactive in [3].
For `CC1=C(/C=C/C(C)=C/C=C/C(C)=C/C(=O)O)C(C)(C)CCC1`, the Z-AUC in test [1] was -0.215 (inactive); in [1] (setting [4]), 0.0467; in [1] (measured here: PEO4 Z-AUC), 0.421. For the same compound, the activity, negative = inhibition in test [2] (parasite line A) is 11.8% (inactive); in test [2] (parasite line B), -26.7% (inactive). In addition, the Potency result with 3D7, with 7G8, in the test on AA1029, in the test with AS120, with ATS189 and in the test with ATS95 was “inactive” in each case. The Potency entry with C2A, in the test with CP185, in the test with CP191, in the test on CP192, in the test with CP194 and with CP201 was “inactive” throughout. The Potency result in the test on CP203, in the test on CP211, with CP215, in the test on CP217 and in the test with CP237 was “inactive” each time.
